A selection: hits, their analogues and other compounds. The true share with any hit is near 4.1%.
hcDAF-12 act = activators of H. contortus DAF-12 nuclear receptor. HEK293 hcDAF-12 lit1-tk-luc reporter, luminescence; 0% DMSO, 100% Δ7-dafachronic acid. activation, % at 6.8 µM. actives 1.4% (n = 370,000). AID 652067;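 active = activation above the mean of all tested compounds plus 3 SD, cut at about 5.5% in these data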;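 also: 100% = response to 3 µM Δ7-dafachronic acid high control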
ssDAF-12 act = activators of S. stercoralis DAF-12 nuclear receptor | HEK293 ssDAF-12/GRIP1 lit1-tk-luc reporter, luminescence; % of 3 µM dafachronic acid response | activation, % at 6.8 µM | actives 1% (n = 370,000) | AID 652126;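 active = activation above the mean over all tested compounds plus 3 SD, cut at about 0.9% in these data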;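 also: 0% = DMSO-only wells and 100% = 3 µM delta7-dafachronic acid wells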
hgDAF12 agonist = hgDAF-12 agonism, primary luciferase screen | actives 1.8% (n = 370,000) | HEK293 GAL4-hgDAF12 UAS-luciferase reporter, agonist luminescence; normalized to butyrate control | AID 687014 | activation, % at 6.8 µM;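 active = activation above a cutoff set at the mean of all screened compounds plus 3 SD, cut at about 10% in these data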;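 also: 0% = DMSO wells and 100% = sodium butyrate wells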
DAX1 inh-1 = inhibitors of DAX1 repression of SF-1 activated StAR promoter; HEK293T StAR-luciferase reporter, SF-1/DAX-1 repression relief; inhibition, % at 6.8 µM; actives 1.1% (n = 370,000); AID 652010;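 active = inhibition above the mean over all tested compounds plus 3 SD, cut at about 3.6% in these data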;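 also: 0% = DAX-1 cells with DMSO and 100% = cells lacking DAX-1 with DMSO; higher inhibition means more luminescence from relief of DAX-1 repression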
DAX1 inh-2 = inhibits human nuclear receptor DAX1; P51843; HEK293 Gal4-DAX1 luciferase reporter, luminescence; inhibition, % at 6.75 µM; actives 0.99% (n = 340,000);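 active = inhibition above the mean over all tested compounds plus 3 SD, cut at about 4.2% in these data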;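 also: 0% = DAX1-transfected cells with DMSO and 100% = empty-vector control cells with DMSO; inhibition shows as a rise in luminescence from relieved DAX1 repression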
Target sequence (P51843 207-470 limits assumed): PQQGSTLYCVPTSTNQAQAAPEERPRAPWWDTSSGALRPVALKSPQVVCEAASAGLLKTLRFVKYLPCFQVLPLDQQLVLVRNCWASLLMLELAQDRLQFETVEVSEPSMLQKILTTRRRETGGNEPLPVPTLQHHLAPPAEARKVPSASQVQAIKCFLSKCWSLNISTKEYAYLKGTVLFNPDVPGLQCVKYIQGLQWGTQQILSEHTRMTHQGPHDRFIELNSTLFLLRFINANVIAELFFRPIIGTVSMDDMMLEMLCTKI
LXR ag = LXR-beta agonism as hcDAF-12 counter-screen | AID 743027 | activation, % at 6.8 µM | HEK293 Gal4-LXR tk-luc reporter, luminescence, 24 h; normalized: DMSO 0%, positive control 100% | shares compounds with hcDAF-12 act | 3,400 tested, under 10 active;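 active = mean percent activation of the reporter above a cutoff set as the average over tested compounds plus their standard deviation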
hcDAF12 ag = hcDAF-12 agonism, confirmation assay. shares compounds with hcDAF-12 act. HEK293 hcDAF-12 lit1-tk-luc reporter, luminescence; % of Δ7-dafachronic acid response. activation, % at 6.8 µM. actives 61% (n = 3,400);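 active = mean activation across triplicate tests above the threshold derived from the earlier primary screen, cut at about 5.5% in these data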;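 also: 0% = DMSO only wells and 100% = 3 µM Δ7-dafachronic acid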
hgDAF12 ag = confirmation of H. glycines DAF-12 agonists; shares compounds with hgDAF12 agonist; HEK293 GAL4-hgDAF12 luciferase reporter, agonist mode; percent of butyrate response; activation, % at 6.8 µM; actives 80% (n = 3,300);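 active = mean activation over triplicate wells above the hit cutoff derived from the earlier primary screen, cut at about 11% in these data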;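 also: 0% = DMSO low control and 100% = 2 mM sodium butyrate high control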
LXR ag 2 = counter-screen for DAF-12 agonists: agonists of human LXR-beta | 3,300 tested, under 10 active | AID 743051 | HEK293 Gal4-LXR luciferase reporter, 24 h | shares compounds with hgDAF12 agonist | activation, % at 6.8 µM;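 active = mean activation of the triplicate above a set limit carried over from the primary screen, none filed active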
* hit, by the source's call; . = not tested or not shown.

SMILES	hcDAF-12 act	ssDAF-12 act	hgDAF12 agonist	DAX1 inh-1	DAX1 inh-2	LXR ag	hcDAF12 ag	hgDAF12 ag	LXR ag 2
C[C@H](O)[C@@H]1CN2CCc3c([nH]c4cccc(-c5ccccc5)c34)[C@@H]2C[C@@H]1N(C)CC1CCCCC1	2	-2	-1	1	.	.	.	.	.
CCOC(=O)c1c(N)sc(C(=O)Nc2ccccc2)c1C	10*	0	28*	3	-1	2	8.9*	22*	1
COC(=O)C[C@H]1CC[C@H]2[C@H](COc3ccc(NC(=O)Cc4cccs4)cc3C(=O)N2C)O1	-2	0	-1	1	.	.	.	.	.
Cc1cccc(N/C=C/C(=O)c2ccc(Cl)cc2)c1	6.6*	0	14*	2	4.7*	2	6.9*	22*	1
Cc1ccc(CN2C(C(=O)NC3CCCC3)CSCCS2(=O)=O)cc1 (centres undefined)	1	-1	3	0	.	.	.	.	.
S=c1[nH]nc(-c2cc(-c3ccccc3)n[nH]2)n1N=Cc1cccc(Oc2ccccc2)c1	-2	-1	4	1	.	.	.	.	.
O=C(Nc1ccc2c(c1)CCC2)c1cccc(F)c1	8.0*	1	19*	4.4*	1	1	5.7*	14*	1
O=C1C=C(N2CCCCC2)C2(CCCCC2)O1	0	-1	2	-1	0	.	.	.	.
Clc1ccc([C@H]2OC[C@@]3(CNCc4ccc5c(c4)OCO5)CS[C@H](c4ccc(Cl)cc4)N23)cc1	-1	-2	5	.	.	.	.	.	.
Cc1ccc2oc(-c3ccc(C)c(NC(=S)NC(=O)c4cccs4)c3)nc2c1	11*	2.6*	14*	3.9*	4.7*	1	8.9*	14*	1
NC(=O)c1c(NC(=O)c2ccco2)sc2c1CCC2	6.7*	1.1*	14*	2	2	1	8.9*	17*	1
N/C(=N\OC(=O)c1ccccc1[N+](=O)[O-])c1cccnc1	5	0	4	0	0	.	.	.	.
O=C(Nc1nc2ccccc2s1)c1ccc(Cl)s1	8.4*	0	15*	4.0*	6.5*	2	7.2*	21*	1
COc1ccccc1N=c1sc2ccccc2n1C	-1	-2	-1	0	0	.	.	.	.
CCN(CC1CCCO1)C(=O)CCc1nnc(Cc2ccc3c(c2)OCO3)o1 (centres undefined)	0	-1	-1	0	1	.	.	.	.
O=C(Nc1ccc2ccccc2n1)c1ccc(Cl)cc1	10*	1	15*	1	3	2	7.0*	19*	1
CCC(C)(C)C1CCc2[nH]nc(C(=O)N/N=C(\C)c3ccco3)c2C1 (centres undefined)	-2	-1	-4	-1	2	.	.	.	.
COc1ccccc1C(=O)Nc1ccc2c(c1)OCCO2	6.8*	1	14*	2	2	1	6.6*	14*	1
CCCCNS(=O)(=O)CC1NCc2ccccc21 (centres undefined)	0	-1	3	-1	.	.	.	.	.
Nn1c(=O)[nH]c2c([nH]c3ccccc32)c1=O	5	0	6	0	0	.	.	.	.
CCOC(=O)CC[C@@]1(C(=O)OCC)C[C@@H](CC(=O)NCc2cccc3ccccc23)C(=O)N2CCCC=C21	2	-1	1	-2	.	.	.	.	.
CC(=O)n1cc(/C=N/NC(N)=S)c2ccccc21	0	-2	-2	0	2	.	.	.	.
O=S(=O)(c1ccc(C(F)(F)F)cc1)N1CCCc2nc(-c3ccc(F)cc3)ccc21	3	-1	4	0	.	.	.	.	.
COC(=O)c1c(NC(C)=O)sc(C(=O)Nc2ccccc2)c1C	0	-2	7	2	1	.	.	.	.
O=C(Nc1nccs1)c1csc2c1CCCC2	7.2*	0	14*	0	1	0	4	10	0
SMILES	hcDAF-12 act	ssDAF-12 act	hgDAF12 agonist	DAX1 inh-1	DAX1 inh-2	LXR ag	hcDAF12 ag	hgDAF12 ag	LXR ag 2
O=C(Nc1ccc2c(c1)OCCO2)c1ccc(Br)cc1	8.3*	0	15*	2	2	2	7.2*	14*	1
Cc1ccc(CONC(=O)c2ccc(Cl)cc2)cc1	1	-1	6	1	1	.	.	.	.
CC(=O)c1c(C)[nH]c(C(=O)CN2C(=O)NC3(CCCCC3C)C2=O)c1C (centres undefined)	0	-1	1	2	1	.	.	.	.
CCN(CC)c1ccc(/C=C/C(=O)C2C(=O)C=C(C)OC2=O)cc1 (centres undefined)	7.7*	0	19*	2	0	0	4	8	0
O=C(c1ccccc1)C1CCN(c2ncnc3sccc23)CC1	-6	-3	-8	.	.	.	.	.	.
CC(=O)Nc1ccc2nc(NC(=O)c3cccs3)sc2c1	6.7*	1.8*	21*	4.2*	3	1	9.2*	13*	1
Cn1c(O)c(N=NC(=O)Cc2c[nH]c3ccccc23)c2ccccc21	0	-1	-4	-1	2	.	.	.	.
O=C(Nc1cnc2ccccc2c1)c1ccco1	7.1*	0	15*	3	0	2	4	18*	1
Cc1ccc(NC(=O)c2ccc3c(c2)OCO3)cc1Cl	8.0*	1.7*	17*	3	4.7*	1	5	18*	1
COc1ccc(C)cc1NC(=O)n1ncc2cc(Cl)ccc21	7.4*	1	4	0	0	0	3	.	.
CCNC(=O)N(C)[C@H]1C[C@H]2c3[nH]c4c(-c5ccc6c(c5)OCO6)cccc4c3CCN2C(=O)[C@H]1[C@H](C)O	-2	-1	0	1	.	.	.	.	.
Cc1nc2ccccc2nc(C)c1=NO	8.6*	1.0*	12*	4.1*	4	0	4	.	.
Cc1ccc(NC(=O)c2ccc(Cl)nc2)cc1	8.7*	1.4*	14*	2	4	0	8.2*	9	0
Cc1ccc(-c2csc(Nc3ccccn3)n2)cc1	8.2*	2.2*	16*	2	-3	2	9.9*	19*	1
Cc1ccc(-c2cn(-c3ccccc3)c(SCC(=O)NC3CCS(=O)(=O)C3)n2)cc1C (centres undefined)	8.4*	0	17*	2	1	1	4	7	1
N=c1c2c(ccn1CCCc1ccccc1)Oc1ccc3ccccc3c1C2c1ccccc1 (centres undefined)	2	-1	1	.	.	.	.	.	.
